Test results reported in PubChem BioAssay (NCATS).
A number with no mark means an inactive call. Inconclusive results are not listed. Where a call stands in place of a potency, no number is given. Activity calls are given as the source filed them. The call rests on the fitted dose curve; in most records, active means well fitted curve in the direction sought with a large enough effect; inconclusive means small, poorly fitted or top-dose-only effect, or another doubt; inactive means no such curve, though single readings can be large; an effect the other way counts as inactive or inconclusive.

Columns and labels:
[1] = Cellular Toxicity (caspase-3) Mesangial (AID 660); settings: mesangial cells, normalized: DMSO 0%, 100 µM tamoxifen 100%; at 91.7 µM (top of the series);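 further: cells exposed to compound for 16 h before the caspase read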
Summary of the method: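 Human renal glomerular mesangial cells (1000/well) were treated with compounds for 16 h at 37 °C in complete medium, then caspase 3/7 activity was read by Caspase-Glo luminescence. Data were normalized to DMSO and 100 uM tamoxifen; AC50 from Hill fits.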

[2] = Cellular Toxicity (caspase-3) SK-N-SH (AID 661)
Summary of the method: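 SK-N-SH human neuroblastoma cells (1500/well) were treated with compounds for 16 hr at 37 °C in complete medium; caspase 3/7 activity was read by Caspase-Glo luminescence. AC50 came from Hill fits of data normalized to DMSO and 10 uM staurosporine.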

[3] = Cellular Toxicity (caspase-3) H-4-II-E (AID 663); settings: H-4-II-E rat hepatoma, scaled: DMSO 0%, 100 µM tamoxifen 100%; at 92.2 µM (top of the series);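 further: cells exposed to compound for 16 hr before readout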
Summary of the method: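 Luminescence from caspase-cleaved aminoluciferin substrate, read 20 min after reagent addition, reports caspase 3/7 activation in rat H-4-II-E cells after 16 hr compound exposure. Normalized to DMSO (basal) and 100 uM tamoxifen (100%); AC50 from Hill fits.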

[4] = Cellular Toxicity (caspase-3) Hek293 (AID 664); settings: HEK293 caspase-3 activation, DMSO = 0%, 100 µM tamoxifen = 100%; at 92.2 µM (top of the series);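 further: cells exposed to compound for 16 h at 37 °C before readout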
Summary of the method: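 HEK293 cells were exposed to compounds in complete medium for 16 hr at 37 °C, then caspase-3/7 activity was read by Caspase-Glo 3/7 luminescence after 20 min at room temperature. Data normalized to DMSO and 100 uM tamoxifen; AC50 from Hill fits.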

[5] = Cellular Toxicity (caspase-3) N2a (AID 665);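 further: compound exposure lasted 16 h at 37 °C before readout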
Summary of the method: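 Mouse N2a neuroblastoma cells (1500/well) were treated with compounds for 16 h at 37 °C, then caspase-3/7 activity was read by Caspase-Glo luminescence after 1 h at room temperature. Data were normalized to DMSO and 10 uM staurosporine; AC50 from Hill fits.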

[6] = Cellular Toxicity (caspase-3) NIH 3T3 (AID 666)
Summary of the method: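 Mouse NIH 3T3 fibroblasts (1000 cells/well) were treated with compound for 16 hr at 37°C in complete medium; caspase-3/7 activity was read by Caspase-Glo luminescence. Normalized to DMSO and 100 uM tamoxifen; AC50 from Hill fits.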

[7] = Cellular Toxicity (caspase-3) Renal Proximal Tubule (AID 667); settings: Potency: caspase-3 activation;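 further: cells exposed to compound for 16 hours at 37 °C before detection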
Summary of the method: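 Caspase-Glo 3/7 read-out, rat primary kidney proximal tubule cells. Compound exposure 16 h, 37 °C; detection after 1 h at RT. Activity scaled to DMSO and 10 uM staurosporine.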

[8] = biological target: Cytochrome P450 3A4 (Homo sapiens) (UniProt P08684); experiment: qHTS Assay for Inhibitors and Substrates of Cytochrome P450 3A4 (AID 884); further: nearly all actives have a fitted effect of over 50% in size; further: potency means the concentration at half of the fitted maximal effect
Sequence of Cytochrome P450 3A4 (Homo sapiens) (P08684 whole entry, looked up): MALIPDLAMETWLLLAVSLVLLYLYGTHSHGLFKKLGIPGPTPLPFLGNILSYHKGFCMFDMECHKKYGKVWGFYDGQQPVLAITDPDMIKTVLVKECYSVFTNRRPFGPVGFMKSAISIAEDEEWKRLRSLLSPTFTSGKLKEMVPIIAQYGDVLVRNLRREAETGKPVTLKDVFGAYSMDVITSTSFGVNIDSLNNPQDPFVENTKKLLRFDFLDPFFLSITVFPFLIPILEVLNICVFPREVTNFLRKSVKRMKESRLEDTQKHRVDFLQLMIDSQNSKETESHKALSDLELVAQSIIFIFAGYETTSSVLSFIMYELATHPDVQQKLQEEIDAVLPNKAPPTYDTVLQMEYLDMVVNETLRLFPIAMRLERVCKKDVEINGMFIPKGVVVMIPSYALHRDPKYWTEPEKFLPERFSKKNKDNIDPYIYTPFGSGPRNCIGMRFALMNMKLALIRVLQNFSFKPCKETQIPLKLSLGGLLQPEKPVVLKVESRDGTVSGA
Summary of the method: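 20 nM human CYP3A4 with 25 uM Luciferin-PPXE (at KM) in 200 mM KPO4, preincubated 10 min with compound; NADPH regeneration started a 60 min RT reaction. Luciferin detected by luminescence, normalized to 57 uM ketoconazole as full inhibition.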

[9] = Cell Viability - LYMP2-001 (AID 921); further: nearly all actives have a fitted effect of over 70% in size
Summary of the method: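 A lymphoblastoid cell line of human origin was treated with library compounds across a concentration series for 24 hours, and viable cell number was estimated from ATP-driven luciferase light output. Hill modeling gave AC50.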

[10] = MultiTox-Fluor Cytotoxicity Assay - LYMP1-001 - Dead Cells (AID 946)
Summary of the method: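 LYMP1-001 lymphoblastoid cells (2500/well) treated 16 h at 37 C. Dead-cell protease cleavage of bis-AAF-R110 read at Ex/Em 485/520. Normalized to DMSO and 15 uM tetraoctylammonium bromide; AC50 from Hill fits.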

[11] = MultiTox-Fluor Cytotoxicity Assay - LYMP1-001 - Live Cells (AID 947)
[12] = Cell Viability - LYMP1-002 - Assay at 16 hr (AID 948)
Summary of the method: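 In this qHTS, lymphoblastoid LYMP1-002 cells (human) receive compounds for 16 hr at 37 C. Viability is taken from CellTiter-Glo ATP luminescence, and AC50 derives from standard Hill fits.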

[13] = MultiTox-Fluor Cytotoxicity Assay - LYMP1-002 - Live Cells (AID 955)
Summary of the method: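 Human lymphoblastoid LYMP1-002 cells, 2500/well in complete medium, rested 5 hr at 37 C, then exposed to compounds for 16 hr at 37 C. Live-cell protease cleavage of GF-AFC read by fluorescence (Ex/Em 405/510) after 60 min at room temperature; AC50 from Hill fits.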

[14] = MultiTox-Fluor Cytotoxicity Assay - LYMP1-002 - Dead Cells (AID 960); further: nearly all actives have a fitted effect of over 60% in size
Summary of the method: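 Human lymphoblastoid cells (LYMP1-002), 2500/well in complete medium, were exposed to compounds for 16 hr at 37 C. Dead-cell protease activity was read as bis-AAF-R110 fluorescence (Ex/Em 485/520), normalized to DMSO and 15 uM tetraoctylammonium bromide; AC50 from Hill fits.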

[15] = MultiTox-Fluor Cytotoxicity Assay - LYMP1-003 - Dead Cells (AID 961); further: nearly all actives have a fitted effect of over 70% in size
Summary of the method: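 LYMP1-003 human lymphoblastoid cells (2500/well) exposed to compound 16 h at 37 C in complete medium; dead-cell protease read with bis-AAF-R110 fluorescence (Ex/Em 485/520) after 60 min at room temperature. Normalized to DMSO and 15 uM tetraoctylammonium bromide; AC50 from Hill fit.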

[16] = MultiTox-Fluor Cytotoxicity Assay - LYMP1-003 - Live Cells (AID 962);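 further: cytotoxic hits lower the live-cell protease signal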
Summary of the method: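 LYMP1-003 human lymphoblastoid cells (2500/well) in complete medium were preincubated 5 hr at 37 C, then exposed to compounds for 16 hr at 37 C. Live-cell protease cleavage of GF-AFC read by fluorescence (Ex/Em 405/510); AC50 from Hill fits.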

[17] = Cell Viability - LYMP1-003 - Assay at 24 hr (AID 963)
Summary of the method: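 Human lymphoblastoid LYMP1-003 cells (2500/well) were rested 5 hr at 37 C, then exposed to compounds in complete medium for 24 hr at 37 C. Cellular ATP was quantified by CellTiter-Glo luminescence, and AC50 values came from Hill fits of concentration-response data.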

[18] = Cell Viability - LYMP1-003 - Assay at 40 hr (AID 964); further: nearly all actives have a fitted effect of over 60% in size
Summary of the method: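 Human lymphoblastoid LYMP1-003 cells, 2500/well in complete medium, rested 5 hr at 37 C, then exposed to compounds for 40 hr at 37 C. Viability read as intracellular ATP by CellTiter-Glo luminescence; AC50 from Hill fits of concentration-response data.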

[19] = Cell Viability - LYMP2-003 (AID 965);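 further: cells exposed to compounds for 24 h before reading; nearly all actives have a fitted effect of over 50% in size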
Summary of the method: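 qHTS, human lymphoblastoid line, 2500 cells/well, complete medium. 24 h drug, 37 C. ATP-based luminescent readout; Hill-fit AC50.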

[20] = biological target: Cytochrome P450 3A4 (Homo sapiens) (UniProt P08684); experiment: qHTS Assay for Activators of Cytochrome P450 3A4 (AID 885); further: nearly all actives have a fitted effect of over 65% in size
Summary of the method: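 Human CYP3A4 (20 nM) with Luciferin-PPXE at 25 uM (its KM) in 200 mM KPO4; 10 min compound preincubation, then NADPH regeneration and 60 min reaction at RT. Luciferin read by luminescence; normalized to 57 uM ketoconazole full inhibition.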

Row | Compound | caspase-3 activation [1] [%] | outcome [2] | caspase-3 activation [3] [%] | caspase-3 activation [4] [%] | outcome [5] | outcome [6] | Potency [7] | Potency [8] | Potency [9] | outcome [10] | outcome [11] | outcome [12] | outcome [13] | outcome [14] | Potency [15] | Potency [16] | Potency [17] | Potency [18] | Potency [19] | outcome [20]
1 | CC(O)COC(C)(C)C (stereo unspecified) | -1.28 | inactive | -0.238 | 2.41 | inactive | inactive | inactive | inactive | inactive | inactive | inactive | inactive | inactive | inactive | inactive | inactive | inactive | inactive | inactive | –
2 | Cc1ccc2ncccc2c1 | 0.979 | inactive | 0.47 | 0.475 | inactive | inactive | inactive | inactive | inactive | inactive | inactive | inactive | inactive | inactive | inactive | inactive | inactive | inactive | – | –
3 | CCOc1cccc(N)c1 | 0.896 | inactive | 1.28 | -0.477 | inactive | inactive | inactive | 31.6 µM (active) | inactive | inactive | inactive | inactive | inactive | inactive | inactive | inactive | inactive | inactive | inactive | inactive
4 | CC1CCCO1 (stereo unspecified) | -0.0447 | inactive | -0.992 | -1.6 | inactive | inactive | inactive | inactive | inactive | inactive | inactive | inactive | inactive | inactive | inactive | inactive | inactive | inactive | – | –
5 | C=Cc1ccccc1C=C | 0.384 | inactive | 0.884 | 1.48 | inactive | inactive | inactive | inactive | inactive | inactive | inactive | inactive | inactive | inactive | inactive | inactive | inactive | inactive | inactive | –
6 | COc1ccc(N)c(C)c1 | 2.2 | inactive | 0.764 | -0.876 | inactive | inactive | inactive | inactive | inactive | inactive | inactive | inactive | inactive | inactive | inactive | inactive | inactive | inactive | inactive | –
7 | Nc1ccccc1S(=O)(=O)O | -0.218 | inactive | -0.112 | 1.83 | inactive | inactive | inactive | inactive | inactive | inactive | inactive | inactive | inactive | inactive | inactive | inactive | inactive | inactive | – | –
